# Data from paper PMC7862700, “An all-to-all approach to the identification of sequence-specific readers for epigenetic DNA modifications on cytosine”.
# Key:
# Test in all cases: DAPPL (digital affinity profiling via proximity ligation, sequencing); 10 mM Tris-HCl pH 7.5, 50 mM NaCl, 1 mM DTT, 4% glycerol, room temperature, 30 min; GST-TFs on glutathione beads, 16-mer random dsDNA library, 0.1% formaldehyde crosslink after washing; high values mean tight binding
# FEV = molecular target: T1, FEV (Homo sapiens, UniProt Q99581 1-238); conditions: protein: recombinant; tags: N-terminal GST; dsDNA, one strand shown
# T1 sequence: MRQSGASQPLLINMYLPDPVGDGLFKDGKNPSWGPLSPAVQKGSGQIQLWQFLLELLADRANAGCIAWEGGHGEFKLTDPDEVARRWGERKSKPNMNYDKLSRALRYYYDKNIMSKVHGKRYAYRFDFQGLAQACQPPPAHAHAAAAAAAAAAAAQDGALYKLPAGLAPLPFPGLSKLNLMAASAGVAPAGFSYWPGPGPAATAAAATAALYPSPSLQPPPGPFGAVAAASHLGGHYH
# Summary of the method: (§1)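 Binding signal is defined as a hexamer's read frequency for one factor over its frequency for the tag-only sample. To obtain reads, GST-fused human transcription factors were expressed in yeast, captured on glutathione beads, barcoded with DNA and pooled with that sample. Pools met 200 nmole of a 16-mer random double-stranded DNA library in Tris/NaCl/DTT/glycerol buffer for 30 min at room temperature before washing, 0.1% formaldehyde crosslinking, proximity ligation (BsaI/T4 ligase, 1 h, 37 °C), PCR and Illumina NextSeq500 sequencing.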
# ETV5 = ETV5 (Homo sapiens, UniProt P41161 1-510); conditions: protein: recombinant; tags: N-terminal GST; dsDNA, one strand shown
# Chain of ETV5 (P41161 whole entry): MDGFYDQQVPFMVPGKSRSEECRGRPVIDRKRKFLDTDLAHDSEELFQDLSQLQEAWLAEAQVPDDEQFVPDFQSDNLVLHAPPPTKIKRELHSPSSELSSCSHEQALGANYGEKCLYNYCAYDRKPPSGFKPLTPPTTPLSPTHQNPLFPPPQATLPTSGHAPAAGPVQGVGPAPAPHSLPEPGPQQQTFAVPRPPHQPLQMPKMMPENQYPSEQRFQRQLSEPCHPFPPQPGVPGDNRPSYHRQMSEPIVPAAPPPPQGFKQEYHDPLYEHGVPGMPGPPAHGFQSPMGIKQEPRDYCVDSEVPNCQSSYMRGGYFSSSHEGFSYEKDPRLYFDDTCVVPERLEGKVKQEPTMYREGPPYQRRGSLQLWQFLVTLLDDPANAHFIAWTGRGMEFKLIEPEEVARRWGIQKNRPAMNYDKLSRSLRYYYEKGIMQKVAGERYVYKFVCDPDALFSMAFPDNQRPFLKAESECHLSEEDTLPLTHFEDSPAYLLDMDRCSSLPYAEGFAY
# Summary of the method: as §1
# HSF1 = HSF1 (Homo sapiens, UniProt Q00613 1-529); conditions: protein: recombinant; tags: N-terminal GST; chain copies: 3; dsDNA, one strand shown
# Chain of HSF1 (Q00613 whole entry): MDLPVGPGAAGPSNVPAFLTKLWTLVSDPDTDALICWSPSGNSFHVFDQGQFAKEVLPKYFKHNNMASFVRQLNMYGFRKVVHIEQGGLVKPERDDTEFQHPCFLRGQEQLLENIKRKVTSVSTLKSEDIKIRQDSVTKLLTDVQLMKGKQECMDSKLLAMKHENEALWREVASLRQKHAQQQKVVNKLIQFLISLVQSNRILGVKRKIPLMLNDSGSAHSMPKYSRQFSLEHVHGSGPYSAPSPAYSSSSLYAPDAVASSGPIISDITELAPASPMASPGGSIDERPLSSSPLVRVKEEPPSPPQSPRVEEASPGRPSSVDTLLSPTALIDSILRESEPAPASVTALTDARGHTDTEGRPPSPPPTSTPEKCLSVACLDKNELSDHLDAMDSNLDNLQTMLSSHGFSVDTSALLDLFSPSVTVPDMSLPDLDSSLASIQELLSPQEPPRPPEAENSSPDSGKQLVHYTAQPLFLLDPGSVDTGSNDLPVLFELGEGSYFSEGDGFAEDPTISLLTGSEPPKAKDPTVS
# Summary of the method: as §1
# SPIC = molecular target: T2, SPIC (Homo sapiens, UniProt Q8N5J4 1-248); conditions: protein: recombinant; tags: N-terminal GST; dsDNA, one strand shown
# T2 sequence: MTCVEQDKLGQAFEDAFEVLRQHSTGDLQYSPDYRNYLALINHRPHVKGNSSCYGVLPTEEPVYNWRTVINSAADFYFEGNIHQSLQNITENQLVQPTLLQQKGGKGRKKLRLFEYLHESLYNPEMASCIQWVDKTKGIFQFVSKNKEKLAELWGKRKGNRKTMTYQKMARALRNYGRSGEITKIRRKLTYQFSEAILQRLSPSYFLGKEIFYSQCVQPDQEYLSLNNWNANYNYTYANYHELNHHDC
# Summary of the method: as §1
# ELF4 = ELF4 (Homo sapiens, UniProt Q99607 1-663); conditions: protein: recombinant; tags: N-terminal GST; dsDNA, one strand shown
# Chain of ELF4 (Q99607 whole entry): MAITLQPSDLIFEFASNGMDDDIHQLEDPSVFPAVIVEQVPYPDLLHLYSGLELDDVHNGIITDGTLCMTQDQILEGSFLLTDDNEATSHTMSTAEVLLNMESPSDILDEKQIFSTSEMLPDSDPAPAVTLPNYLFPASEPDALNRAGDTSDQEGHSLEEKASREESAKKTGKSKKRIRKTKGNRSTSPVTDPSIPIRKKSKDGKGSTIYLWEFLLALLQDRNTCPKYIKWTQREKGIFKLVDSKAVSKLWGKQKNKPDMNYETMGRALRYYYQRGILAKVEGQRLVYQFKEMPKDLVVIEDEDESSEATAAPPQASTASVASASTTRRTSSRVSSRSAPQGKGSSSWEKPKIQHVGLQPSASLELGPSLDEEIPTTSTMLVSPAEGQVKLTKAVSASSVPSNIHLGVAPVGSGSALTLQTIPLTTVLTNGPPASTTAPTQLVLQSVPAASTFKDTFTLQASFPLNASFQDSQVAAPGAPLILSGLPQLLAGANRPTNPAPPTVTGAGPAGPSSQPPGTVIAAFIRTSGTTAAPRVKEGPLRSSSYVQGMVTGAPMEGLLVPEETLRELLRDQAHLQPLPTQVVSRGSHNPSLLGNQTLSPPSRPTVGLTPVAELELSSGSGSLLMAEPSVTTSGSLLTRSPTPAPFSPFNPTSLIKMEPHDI
# Summary of the method: as §1
# ELK4 = molecular target: T3, ELK4 (Homo sapiens, UniProt P28324-2 1-405); conditions: protein: recombinant; tags: N-terminal GST; dsDNA, one strand shown
# T3 sequence: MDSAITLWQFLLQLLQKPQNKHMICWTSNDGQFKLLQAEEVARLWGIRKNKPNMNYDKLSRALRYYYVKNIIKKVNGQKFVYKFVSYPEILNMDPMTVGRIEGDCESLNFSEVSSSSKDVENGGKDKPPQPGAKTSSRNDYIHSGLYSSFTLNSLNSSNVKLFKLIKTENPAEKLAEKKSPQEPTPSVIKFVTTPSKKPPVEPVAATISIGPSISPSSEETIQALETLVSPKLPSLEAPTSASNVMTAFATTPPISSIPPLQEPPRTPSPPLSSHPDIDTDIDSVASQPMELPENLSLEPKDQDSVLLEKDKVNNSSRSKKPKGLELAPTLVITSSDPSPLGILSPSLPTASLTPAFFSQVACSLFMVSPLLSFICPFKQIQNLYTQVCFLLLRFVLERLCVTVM
# Summary of the method: as §1
# ETV2 = molecular target: T4, ETV2 (Homo sapiens, UniProt O00321 1-342); conditions: protein: recombinant; tags: N-terminal GST; dsDNA, one strand shown
# T4 sequence: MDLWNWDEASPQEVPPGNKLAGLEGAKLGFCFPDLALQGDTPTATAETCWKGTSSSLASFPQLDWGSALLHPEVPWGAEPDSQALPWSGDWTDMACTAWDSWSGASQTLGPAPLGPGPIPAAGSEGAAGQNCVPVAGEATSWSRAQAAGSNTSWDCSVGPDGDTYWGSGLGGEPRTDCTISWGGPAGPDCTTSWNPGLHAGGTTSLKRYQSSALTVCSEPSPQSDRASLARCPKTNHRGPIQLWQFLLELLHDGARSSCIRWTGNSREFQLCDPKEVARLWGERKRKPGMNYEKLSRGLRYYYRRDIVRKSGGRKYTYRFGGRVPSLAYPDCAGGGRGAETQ
# Summary of the method: as §1
# ELF3 = molecular target: T5, ELF3 (Homo sapiens, UniProt P78545 1-371); conditions: protein: recombinant; tags: N-terminal GST; dsDNA, one strand shown
# T5 sequence: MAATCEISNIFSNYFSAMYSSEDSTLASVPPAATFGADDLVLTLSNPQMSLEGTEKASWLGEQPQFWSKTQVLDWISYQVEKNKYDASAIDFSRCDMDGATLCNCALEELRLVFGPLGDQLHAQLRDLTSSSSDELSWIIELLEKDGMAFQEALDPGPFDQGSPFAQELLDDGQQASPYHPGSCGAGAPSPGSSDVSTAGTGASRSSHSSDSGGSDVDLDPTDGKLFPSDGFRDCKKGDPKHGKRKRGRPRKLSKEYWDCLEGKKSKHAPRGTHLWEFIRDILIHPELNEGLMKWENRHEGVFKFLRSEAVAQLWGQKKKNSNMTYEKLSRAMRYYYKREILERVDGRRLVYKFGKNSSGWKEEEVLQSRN
# Summary of the method: as §1
# CRX = CRX (Homo sapiens, UniProt O43186 1-299); conditions: protein: recombinant; tags: N-terminal GST; dsDNA, one strand shown
# Chain of CRX (O43186 whole entry): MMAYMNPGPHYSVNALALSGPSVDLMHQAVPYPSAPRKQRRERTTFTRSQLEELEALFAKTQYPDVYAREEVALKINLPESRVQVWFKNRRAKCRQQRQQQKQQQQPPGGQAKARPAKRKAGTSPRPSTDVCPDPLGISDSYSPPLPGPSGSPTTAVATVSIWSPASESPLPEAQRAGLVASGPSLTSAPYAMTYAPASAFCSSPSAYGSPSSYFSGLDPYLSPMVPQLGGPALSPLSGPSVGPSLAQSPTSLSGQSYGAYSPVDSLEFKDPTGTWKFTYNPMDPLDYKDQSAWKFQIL
# Summary of the method: as §1
# ETV1 = ETV1 (Homo sapiens, UniProt P50549 1-477); conditions: protein: recombinant; tags: N-terminal GST; dsDNA, one strand shown
# Chain of ETV1 (P50549 whole entry): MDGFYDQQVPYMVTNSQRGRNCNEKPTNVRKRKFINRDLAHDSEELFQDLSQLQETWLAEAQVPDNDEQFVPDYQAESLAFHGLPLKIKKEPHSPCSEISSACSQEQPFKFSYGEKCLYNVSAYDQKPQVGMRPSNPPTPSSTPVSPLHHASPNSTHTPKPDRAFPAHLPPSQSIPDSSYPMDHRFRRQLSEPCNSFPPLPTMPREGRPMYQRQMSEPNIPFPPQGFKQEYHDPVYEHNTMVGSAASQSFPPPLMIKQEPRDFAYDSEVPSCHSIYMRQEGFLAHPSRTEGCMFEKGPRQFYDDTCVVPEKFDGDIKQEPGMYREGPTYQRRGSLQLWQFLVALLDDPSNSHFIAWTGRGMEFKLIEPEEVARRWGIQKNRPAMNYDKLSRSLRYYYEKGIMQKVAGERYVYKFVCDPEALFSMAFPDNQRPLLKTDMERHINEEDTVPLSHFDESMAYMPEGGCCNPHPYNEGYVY
# Summary of the method: as §1
# ERF = molecular target: T6, ERF (Homo sapiens, UniProt P50548 1-548); conditions: protein: recombinant; tags: N-terminal GST; dsDNA, one strand shown
# T6 sequence: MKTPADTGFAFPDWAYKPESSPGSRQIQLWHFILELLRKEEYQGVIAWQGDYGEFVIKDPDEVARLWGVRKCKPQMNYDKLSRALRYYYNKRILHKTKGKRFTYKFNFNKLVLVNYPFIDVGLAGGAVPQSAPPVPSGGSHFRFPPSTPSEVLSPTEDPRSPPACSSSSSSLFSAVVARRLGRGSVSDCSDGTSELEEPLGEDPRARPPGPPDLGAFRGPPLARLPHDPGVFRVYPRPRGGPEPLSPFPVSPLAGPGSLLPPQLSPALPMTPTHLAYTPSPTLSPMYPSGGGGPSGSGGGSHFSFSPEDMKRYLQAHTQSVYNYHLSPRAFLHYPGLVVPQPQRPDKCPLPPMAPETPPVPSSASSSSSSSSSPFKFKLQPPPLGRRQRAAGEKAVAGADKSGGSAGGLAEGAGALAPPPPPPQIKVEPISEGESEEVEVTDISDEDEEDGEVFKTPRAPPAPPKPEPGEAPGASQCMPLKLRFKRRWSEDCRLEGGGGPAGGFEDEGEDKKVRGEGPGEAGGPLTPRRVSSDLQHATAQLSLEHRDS
# Summary of the method: as §1
# ETV3L = molecular target: T7, ETV3L (Homo sapiens, UniProt Q6ZN32 1-361); conditions: protein: recombinant; tags: N-terminal GST; dsDNA, one strand shown
# T7 sequence: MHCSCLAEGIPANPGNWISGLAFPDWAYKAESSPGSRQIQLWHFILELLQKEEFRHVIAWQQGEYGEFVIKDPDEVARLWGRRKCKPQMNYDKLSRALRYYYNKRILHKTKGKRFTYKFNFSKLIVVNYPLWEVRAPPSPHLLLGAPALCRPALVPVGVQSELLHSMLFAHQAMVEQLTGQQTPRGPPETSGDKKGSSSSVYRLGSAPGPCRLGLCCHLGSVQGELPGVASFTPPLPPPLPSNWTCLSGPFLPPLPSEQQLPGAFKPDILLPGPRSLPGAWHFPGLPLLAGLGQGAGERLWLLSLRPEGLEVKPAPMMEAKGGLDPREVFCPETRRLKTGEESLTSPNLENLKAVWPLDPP
# Summary of the method: as §1
# ETS2 = molecular target: T8, ETS2 (Homo sapiens, UniProt P15036 1-469); conditions: protein: recombinant; tags: N-terminal GST; dsDNA, one strand shown
# T8 sequence: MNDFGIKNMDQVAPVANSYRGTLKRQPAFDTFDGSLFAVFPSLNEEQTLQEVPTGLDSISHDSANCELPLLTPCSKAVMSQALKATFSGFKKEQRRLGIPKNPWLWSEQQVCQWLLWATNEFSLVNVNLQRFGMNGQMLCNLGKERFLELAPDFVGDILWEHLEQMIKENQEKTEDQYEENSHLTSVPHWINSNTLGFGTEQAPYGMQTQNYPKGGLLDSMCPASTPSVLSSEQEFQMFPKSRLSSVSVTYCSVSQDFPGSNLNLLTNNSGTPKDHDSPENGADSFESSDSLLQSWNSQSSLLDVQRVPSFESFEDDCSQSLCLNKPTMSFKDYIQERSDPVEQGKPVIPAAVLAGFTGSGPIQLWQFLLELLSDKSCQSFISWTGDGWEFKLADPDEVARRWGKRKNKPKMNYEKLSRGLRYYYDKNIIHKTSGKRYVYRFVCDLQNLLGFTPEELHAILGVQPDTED
# Summary of the method: as §1
# SPDEF = molecular target: T9, SPDEF (Homo sapiens, UniProt O95238 1-335); conditions: protein: recombinant; tags: N-terminal GST; dsDNA, one strand shown
# T9 sequence: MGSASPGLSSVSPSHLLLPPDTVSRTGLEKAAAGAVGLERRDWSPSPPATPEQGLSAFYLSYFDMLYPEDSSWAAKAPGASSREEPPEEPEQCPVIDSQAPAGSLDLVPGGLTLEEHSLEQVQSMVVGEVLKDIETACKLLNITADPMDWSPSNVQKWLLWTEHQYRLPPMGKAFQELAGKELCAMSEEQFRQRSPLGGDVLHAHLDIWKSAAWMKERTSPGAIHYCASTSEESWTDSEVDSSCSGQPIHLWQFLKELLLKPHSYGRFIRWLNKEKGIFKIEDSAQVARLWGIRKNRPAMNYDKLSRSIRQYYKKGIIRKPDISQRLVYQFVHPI
# Summary of the method: as §1
# ETV7 = molecular target: T10, ETV7 (Homo sapiens, UniProt Q9Y603 1-341); conditions: protein: recombinant; tags: N-terminal GST; dsDNA, one strand shown
# T10 sequence: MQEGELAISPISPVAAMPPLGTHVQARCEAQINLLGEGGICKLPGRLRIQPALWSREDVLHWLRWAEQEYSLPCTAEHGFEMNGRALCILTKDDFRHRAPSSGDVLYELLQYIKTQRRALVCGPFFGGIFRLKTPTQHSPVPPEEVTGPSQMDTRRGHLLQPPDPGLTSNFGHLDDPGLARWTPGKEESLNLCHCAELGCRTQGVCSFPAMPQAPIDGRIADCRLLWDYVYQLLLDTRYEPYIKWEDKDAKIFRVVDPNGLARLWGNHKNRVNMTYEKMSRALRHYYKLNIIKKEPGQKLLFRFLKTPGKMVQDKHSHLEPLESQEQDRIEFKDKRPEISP
# Summary of the method: as §1
# ELF5 = molecular target: T11, ELF5 (Homo sapiens, UniProt Q9UKW6-2 1-255); conditions: protein: recombinant; tags: N-terminal GST; dsDNA, one strand shown
# T11 sequence: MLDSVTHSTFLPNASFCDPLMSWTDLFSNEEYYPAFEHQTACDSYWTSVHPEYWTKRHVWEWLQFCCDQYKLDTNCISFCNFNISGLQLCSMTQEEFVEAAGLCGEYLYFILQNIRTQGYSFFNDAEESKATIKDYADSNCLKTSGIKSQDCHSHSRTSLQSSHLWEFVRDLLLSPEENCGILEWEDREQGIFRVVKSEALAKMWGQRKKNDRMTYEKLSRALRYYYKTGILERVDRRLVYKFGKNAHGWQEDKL
# Summary of the method: as §1
# ETV3 = molecular target: T12, ETV3 (Homo sapiens, UniProt P41162-2 1-143); conditions: protein: recombinant; tags: N-terminal GST; dsDNA, one strand shown
# T12 sequence: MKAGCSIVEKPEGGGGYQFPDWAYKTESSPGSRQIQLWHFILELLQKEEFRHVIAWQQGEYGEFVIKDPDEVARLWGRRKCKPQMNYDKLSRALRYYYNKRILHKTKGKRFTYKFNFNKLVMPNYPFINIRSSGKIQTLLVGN
# Summary of the method: as §1
# ETV6 = ETV6 (Homo sapiens, UniProt P41212 1-452); conditions: protein: recombinant; tags: N-terminal GST; dsDNA, one strand shown
# Chain of ETV6 (P41212 whole entry): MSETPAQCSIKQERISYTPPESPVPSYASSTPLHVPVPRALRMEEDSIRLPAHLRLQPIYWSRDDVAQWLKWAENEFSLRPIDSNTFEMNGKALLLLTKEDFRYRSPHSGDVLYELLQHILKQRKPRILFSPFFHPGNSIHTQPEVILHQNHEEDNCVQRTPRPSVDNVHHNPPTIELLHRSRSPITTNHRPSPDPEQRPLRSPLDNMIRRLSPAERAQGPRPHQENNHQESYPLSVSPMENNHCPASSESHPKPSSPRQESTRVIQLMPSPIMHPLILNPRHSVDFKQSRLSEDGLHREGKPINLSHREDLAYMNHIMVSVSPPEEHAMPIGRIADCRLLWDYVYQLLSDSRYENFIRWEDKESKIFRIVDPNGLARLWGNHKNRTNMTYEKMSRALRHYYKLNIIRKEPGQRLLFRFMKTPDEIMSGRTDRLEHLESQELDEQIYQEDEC
# Summary of the method: as §1
sequence,measurement,setting,value
ATTTAC,binding signal,FEV,"1.3 fold enrichment (6-mer frequency, TF over GST control)"
same,binding signal,ETV5,"1.33 fold enrichment (6-mer frequency, TF over GST control)"
same,binding signal,HSF1,"1.38 fold enrichment (6-mer frequency, TF over GST control)"
same,binding signal,SPIC,"1.2 fold enrichment (6-mer frequency, TF over GST control)"
same,binding signal,ELF4,"1.33 fold enrichment (6-mer frequency, TF over GST control)"
same,binding signal,ELK4,"1.23 fold enrichment (6-mer frequency, TF over GST control)"
same,binding signal,ETV2,"1.16 fold enrichment (6-mer frequency, TF over GST control)"
same,binding signal,ELF3,"1.27 fold enrichment (6-mer frequency, TF over GST control)"
same,binding signal,CRX,"1.75 fold enrichment (6-mer frequency, TF over GST control)"
same,binding signal,ETV1,"1.22 fold enrichment (6-mer frequency, TF over GST control)"
same,binding signal,ERF,"1.27 fold enrichment (6-mer frequency, TF over GST control)"
same,binding signal,ETV3L,"1.18 fold enrichment (6-mer frequency, TF over GST control)"
same,binding signal,ETS2,"1.28 fold enrichment (6-mer frequency, TF over GST control)"
same,binding signal,SPDEF,"1.21 fold enrichment (6-mer frequency, TF over GST control)"
same,binding signal,ETV7,"1.28 fold enrichment (6-mer frequency, TF over GST control)"
same,binding signal,ELF5,"1.25 fold enrichment (6-mer frequency, TF over GST control)"
same,binding signal,ETV3,"1.29 fold enrichment (6-mer frequency, TF over GST control)"
same,binding signal,ETV6,"1.18 fold enrichment (6-mer frequency, TF over GST control)"
